{"source": "PubChem BioAssay (NCI)", "note": "Compounds without any hit were thinned out: in the full panel of roughly 83,000, 20% have a hit.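 96-well plates, one dose, 48 hours. Percent growth reported; active if below 10.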 Calls of active or inactive are those of the source."}
{"tested_on": "SK-MEL-28 melanoma", "experiment": "NCI-60 one-dose screen, 48 h (100 = growth as untreated, 0 = no growth, -100 = all killed)", "details": "10 µM unless noted", "method": "Growth inhibition of the SK-MEL-28 human tumor cell line is measured as a screen for anti-cancer activity. Cells are grown in 96 well plates and exposed to the test compound for 48 hours. Compounds are tested at a single concentration, which is 10^-5 M for most compounds. The reported endpoint is percent growth (GI% or GIPRCNT), where numbers from 0 - 100% represent growth inhibition, and numbers from -100% - 0 represent cell death. For example, a value of 40 represents 60% growth inhibition. A value of 0 means no net growth occurred over the course of the experiment. A value of -40 indicates 40% of cells at the beginning of the experiment died by the end of the experiment. A value of -100 means all cells are dead at the end of the experiment.\nNCI-60 Human Tumor Cell Lines Screen was performed using the standard one-dose NCI protocol, which is described in more detail at https://dtp.cancer.gov/discovery_development/nci-60/default.htm.\nCompounds with GIPRCNT values below 10 were considered active. Activity score was based on GIPRCNT using the following formula: […]\nScore is 0 for GIPRCNT values of 100 or above, 50 for GIPRCNT values of 0, and 100 for GIPRCNT values of -100."}
{"smiles": "O=S1(=O)CCC(N(/N=C/c2ccco2)c2ccccc2)C1", "note": "(stereo not given)", "growth": "115% (inactive)"}
{"smiles": "CCN(CC)c1ccc2[nH]c3c(C(N)=O)cc(=O)c(=O)c=3oc2c1", "growth": "13.2% (inactive)"}
{"smiles": "c1coc(CNc2ccnc(Nc3ccc(OCCN4CCCCC4)cc3)n2)c1", "growth": "107% (inactive)"}
{"smiles": "CC1CN(c2oc(-c3ccccc3)nc2C#N)CC(C)O1", "note": "(stereo not given)", "growth": "104% (inactive)"}
{"smiles": "O=c1ccn(-c2ncnc3nc[nH]c23)cc1", "growth": "94.6% (inactive)"}
{"smiles": "CCOC(=O)c1ccc(NC(=O)N2CC(C)OC(C)C2)cc1", "note": "(stereo not given)", "growth": "98.5% (inactive)"}
{"smiles": "Cc1ccc2nc(Cl)cc(=O)n2c1", "growth": "120% (inactive)"}
{"smiles": "CCCCCCCC[C@@H](O)CC(=O)N[C@@H](CC(N)=O)C(=O)N[C@@H](CCC(N)=O)C(=O)N[C@@H](CC(=O)c1cc(C)cc(O)c1C(=O)c1c(O)cccc1O)CC(C)C", "growth": "28.5% (inactive)"}
{"smiles": "COc1ccc(-n2c(=O)sc3c(Cl)nc(C)nc32)c(OC)c1", "growth": "83.3% (inactive)"}
{"smiles": "COc1cc(C2CC(c3ccc4c(c3)OCO4)=NN2C(C)=O)cc(OC)c1OC", "note": "(stereo not given)", "growth": "52.7% (inactive)"}
{"smiles": "CC1=NC2=CC=CC3=NC(C(Cl)(Cl)Cl)=NC(=N1)N23", "growth": "86.1% (inactive)"}
{"smiles": "COc1ccc(/C=C(\\C#N)c2cc(OC)c3c(c2)OCO3)cc1", "growth": "67.8% (inactive)"}
{"smiles": "ClC(Cl)c1nc(-c2cccnc2)n2nc(-c3ccccc3)cc2n1", "growth": "73.4% (inactive)"}
{"smiles": "N#C/C(=C1C=C/C(=N/O)C(Cl)=C/1)c1ccc(Cl)cc1", "growth": "101% (inactive)"}
{"smiles": "CC(C)(C)c1[nH]nc2c1C(c1cc3ccccc3[nH]c1=O)Nc1cc(C(=O)Nc3ccc(Cl)cc3)ccc1N2", "note": "(stereo not given)", "growth": "81.7% (inactive)"}
{"smiles": "CC1=C(C#N)C(=O)NC(C)C1", "note": "(stereo not given)", "growth": "101% (inactive)"}
{"smiles": "COc1ccc(/C=C2\\N=C(c3ccccc3)N(C(=O)c3ccccc3O)NC2=O)cc1", "growth": "109% (inactive)"}
{"smiles": "c1ccc(-c2nc(N3CCNCC3)c3nc(-c4ccccc4)oc3n2)cc1", "growth": "101% (inactive)"}
{"smiles": "CN1CCN(Cc2ccc(NC(=O)c3cncc(C#Cc4cnc(N)c5ccncc45)c3)cc2C(F)(F)F)CC1", "growth": "-3.08% (active)"}
{"smiles": "COc1ccc(Nc2nn3c(C)cc(C)nc3c2C(=O)Nc2ccc(C)cc2)c(OC)c1", "growth": "94.4% (inactive)"}
{"smiles": "C=C1CCC2C3(C)COC(c4ccccc4)OC3CCC2(C)C1/C=C/C1=CCOC1=O", "note": "(stereo not given)", "growth": "98.1% (inactive)"}
{"smiles": "CCN(CC)CCOc1ccc(Cl)c(C)c1", "growth": "107% (inactive)"}
{"smiles": "COc1cc(/C=C/C(=O)c2c(C)nc3ccccc3c2C)ccc1OCCCCOc1cc2c(cc1OC)C(=O)N1CCC[C@H]1C=N2", "growth": "-85.5% (active)"}
{"smiles": "C=C[C@@H]1C[C@H](O)Cc2cc(F)ccc2N1", "growth": "98.7% (inactive)"}
{"smiles": "O=C1C(Cl)=C(Nc2ccccn2)C(=O)c2ccccc21", "growth": "34.8% (inactive)"}
{"smiles": "COc1ccc(-c2nc(N3CCCC3=O)sc2Br)cc1OC", "growth": "102% (inactive)"}
{"smiles": "CC(C)(C)OC(=O)NCCc1ccc(N=C=S)cc1", "growth": "69% (inactive)"}
{"smiles": "COC(=O)c1nc(-c2ccccc2)oc1S(=O)(=O)N1CCN(c2cccc(Cl)c2)CC1", "growth": "88.3% (inactive)"}
{"smiles": "O=C1NC(=C(Cl)Cl)/C(=N/S(=O)(=O)N2CCC(C3(C(F)(F)F)N=N3)CC2)N1", "growth": "99.1% (inactive)"}
{"smiles": "COc1ccc(C2NN=C3c4ccccc4CCC32)cc1", "note": "(stereo not given)", "growth": "76% (inactive)"}
{"smiles": "CCN(CC)CCC(CNc1ccnc2cc(Cl)ccc12)c1ccccc1", "note": "(stereo not given)", "growth": "-99.9% (active)"}
{"smiles": "CN(C)CCCN(c1nc(C(Cl)(Cl)Cl)ns1)c1nc(C(Cl)(Cl)Cl)ns1", "growth": "51.9% (inactive)"}
{"smiles": "Cn1c2ccc(Br)cc2c2c3c(c4c5ccccc5[nH]c4c21)C(=O)N(O)C3=O", "growth": "-79.3% (active)"}
{"smiles": "Nc1cccc(Cl)c1N", "growth": "119% (inactive)"}
{"smiles": "CC(=O)c1cc2c(N)c(C(=O)Nc3cccc4c3OCCO4)sc2nc1C", "growth": "94% (inactive)"}
{"smiles": "Oc1ccc(Cl)cc1-c1cc(-c2ccc(F)cc2)n[nH]1", "growth": "105% (inactive)"}
{"smiles": "COc1ccc(-c2nc(-c3nc4cc(C)c(C)cc4[nH]3)cc3c2[nH]c2ccccc23)cc1", "growth": "39.5% (inactive)"}
{"smiles": "OB(O)c1cccc(-c2nc3ccc4[nH]ncc4c3c3c2CCCC3)c1F", "growth": "92.5% (inactive)"}
{"smiles": "COc1cc2c(=O)n(C3CCCCCC3)c3c4cc[nH]c4ncc3c2cc1OC", "growth": "105% (inactive)"}
{"smiles": "C=C1C(=O)O[C@H]2[C@H]1CC/C(Cn1cc(CNC(=O)Cc3cn(C(=O)c4ccc(Cl)cc4)c4ccc(OC)cc34)nn1)=C\\CC[C@@]1(C)O[C@@H]21", "growth": "-56.9% (active)"}
